Reference: PubChem BioAssay (NCI)
Compounds without any hit were thinned out: in the full panel of roughly 83,000, 20% have a hit.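 Cell lines were cultured in 96-well plates, exposed to a single compound concentration, and assessed for percent growth 48 hours later.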 Active and inactive are the calls of the source. The calls were made as follows: active = growth percent below 10; inactive = the rest.

The molecules below were run on RXF 393 renal (assay: NCI-60 one-dose screen, 48 h (100 = growth as untreated, 0 = no growth, -100 = all killed)). Settings: 10 µM.

| SMILES | growth |
| --- | --- |
| COc1ccc2oc(=O)cc(C(c3ccc[nH]3)c3ccc[nH]3)c2c1 | -31.3% (active) |
| CCCN(CCC)CCCNC(=O)c1cc2c(-c3ccc(OC)c(OC)c3)nn(C)c2s1 | -2.45% (active) |
| N#Cc1c(-c2ccccc2)nc(SCC(=O)N2CCOCC2)[nH]c1=O | 117% (inactive) |
| COc1ccc(NC(=O)c2sc3nc4c(cc3c2N)C(O)CCC4)cc1 (stereo unspecified) | 102% (inactive) |
| COc1cccc2c1O/C(=C\c1ccc([N+](=O)[O-])s1)C2=O | 25.7% (inactive) |
| N#Cc1cnc2ccc(NCc3cnc[nH]3)cc2c1Nc1ccc(F)c(Cl)c1 | 52.8% (inactive) |
| O=C1/C(=C/c2ccc(O)cc2)Oc2ccc(Cl)cc21 | 65.6% (inactive) |
| Cc1ccc([P+](Cc2ccccc2)(c2ccccc2)c2ccccc2)cc1 | 45.7% (inactive) |
| CCOC(=O)c1c(C)n(-c2ccc(Cl)cc2)c2ccc(OC(=O)/C=C/c3ccccc3)cc12 | 73.7% (inactive) |
| O=C(O)CCCN1C(=O)NC2(C1=O)c1ccccc1-c1ccccc12 | 101% (inactive) |
| Cc1cc(C)c2nc(C)c(C)[n+]([O-])c2c1 | 114% (inactive) |
| CCOC(=O)c1sc(Nc2ncccn2)nc1-c1ccccn1 | 104% (inactive) |
| COc1ccc(-c2[nH]ncc2/C=C/c2cc(C(F)(F)F)[nH]c(=O)n2)cc1 | 125% (inactive) |
| COc1ccc(-c2nc(-c3nc4ccc(C)cc4[nH]3)c3ccccn23)cc1 | 66.5% (inactive) |
| CC(Oc1ccc(Cl)cc1)c1ccccc1 (stereo unspecified) | 103% (inactive) |
| CCCCCCCCCCN=C(c1ccc(N(C)C)cc1)c1ccc(N(C)C)cc1 | 3.59% (active) |
